Consider 5 molecules from PubChem BioAssay.

In assay [1] the test system is PRMT1 (protein arginine N-methyltransferase 1). Briefly: small molecules binding arginine methyltransferase PRMT1 – biochemical, small-molecule microarray, 635 nm fluorescence, primary screen (AID 1088).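 Further: binding of Prmt1 protein to compounds spotted on small-molecule microarray slides.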 The note with it: higher = more signal.
Assay [2] can be described thus: growth effects on S. cerevisiae YJM789 – YJM789 clinical isolate, OD600, 24 h, basal, primary screen (AID 1089).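 Further: growth of clinical yeast isolate S. cerevisiae YJM 789 seeded 1000 cells per well; test concentration not given here.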 The note with it: higher = more signal, called active from +8 up or from −8 down.
Assay [3] in a line: S. pombe growth modifiers, basal conditions – strain 972, OD600, 24 h, no modulator, primary screen (AID 1090).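 Further: basal condition with compound alone and no growth modifier present; test concentration not given here.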 To be noted: S. pombe 972 growth, higher = more signal, called active from +8 up or from −8 down.
Assay [4] in a line: budding yeast growth modifiers under rapamycin – strain BY4716, OD600, 96 h, primary screen (AID 1091). Further: test concentration not given here. The note with it: S. cerevisiae BY4716 + rapamycin, higher = more signal, called active from +8 up or from −8 down.
The target in assay [5] is Torsin-1A-interacting protein 2 (Homo sapiens) (UniProt Q8NFQ8). The experiment in a line: small molecules binding lysate-expressed LULL1 – cell lysate, human LULL1 lysate, 635/667 nm fluorescence, primary screen (AID 1092).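 Further: probe is lysate of COS7 cells overexpressing human LULL1; score merges per-feature 667 nm fluorescence with signal-to-noise.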 To be noted: small-molecule microarray, hLULL1 lysate binding, 635 nm fluorescence; higher = more signal.
The nature of assay [6]: optical density change of DRC41 E. coli – strain DRC41, OD650, 24 h, E. coli filamentation project, primary screen (AID 1093).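 Further: MC1000 strain lacking acrAB efflux and sulA so SOS filamentation is blocked; test concentration not given here.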 The note with it: E. coli DRC41 growth, higher = more signal, called active from +8 up or from −8 down.
A short description of assay [7]: probe aLefty2 binding to arrayed compounds – biochemical, biotinylated probe, 635/667 nm fluorescence, primary screen (AID 1094).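 Further: score merges spot fluorescence near 667 nm with spot signal-to-noise ratio.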 To be noted: small-molecule microarray, higher = more signal.
The test system of assay [8] is Noggin (protein binding on small-molecule microarray). Briefly: small molecules binding Noggin protein – biochemical, 635/667 nm fluorescence, primary screen (AID 1095).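 Further: score merges 667 nm feature fluorescence with signal to noise over triplicate slides.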 The note with it: 635 nm fluorescence, higher = more signal.
Assay [9] deals with Neurogenic locus notch homolog protein 3 (Homo sapiens) (UniProt Q9UM47). Briefly: small molecules binding NOTCH3 protein – biochemical, 635/667 nm fluorescence, primary screen (AID 1096). The note with it: small-molecule microarray, 635 nm fluorescence, higher = more signal.
Assay [10] is described as follows: probe aEGFR binding to arrayed compounds – biochemical, biotinylated probe, 635/667 nm fluorescence, primary screen (AID 1097).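 Further: probe is a biotinylated anti-EGFR antibody binding compounds printed on slides; score combines fluorescence near 667 nm and signal to noise of each spot.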 To be noted: small-molecule microarray, higher = more signal.
For assay [11], the system named is Plasmodium falciparum Sir2 (PF13_0152, Sir2A). Briefly: Plasmodium falciparum Sir2A binding compounds – biochemical, small-molecule microarray, 635 nm fluorescence, primary screen (AID 1098).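 Further: score merges spot fluorescence intensity with its signal-to-noise ratio.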 To be noted: fluorescence 635 nm, higher = more signal.
The nature of assay [12]: probe aDKK1 binding to arrayed compounds – biochemical, biotinylated probe, 635/667 nm fluorescence, primary screen (AID 1099).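 Further: score merges 667nm spot fluorescence with signal to noise across triplicate slides; reference of the scale not given here.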 The note with it: small-molecule microarray, higher = more signal.
The nature of assay [13]: probe aCHRDL2 binding to arrayed compounds – biochemical, biotinylated probe, 635/667 nm fluorescence, primary screen (AID 1100). To be noted: small-molecule microarray, higher = more signal.
Assay [14] in a line: change in splice reporter luminescence, either direction, cell-based, HEK293, spliceosome inhibition project, primary screen (AID 1101).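 Further: HEK293 cells carrying a splicing-competent luciferase reporter gene; test concentration not given here.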 To be noted: HEK293 splicing luciferase reporter, 24 h, higher = more signal, called active from +8 up or from −8 down. Background: Reporter assays use an easily measured gene product as a stand-in for the process of interest.
Assay [15] has as its target Fibroblast growth factor 10 (Homo sapiens) (UniProt O15520). Briefly: compounds binding fibroblast growth factor 10 – biochemical, small-molecule microarray, 635 nm fluorescence, primary screen (AID 1102). To be noted: FGF10 binding, fluorescence 635 nm, higher = more signal.
The test system of assay [16] is glycogen synthase kinase-3 (GSK3A per assay name; protocol says GSK3B). Briefly: compounds binding glycogen synthase kinase-3 – biochemical, small-molecule microarray, 635 nm fluorescence, GSK3A, primary screen (AID 1103). Further: the record names both GSK3A and GSK3B. To be noted: fluorescence 635 nm, higher = more signal.
Assay [17] concerns the target Epidermal growth factor receptor (Homo sapiens) (UniProt P00533). The experiment in a line: compounds binding epidermal growth factor receptor – biochemical, small-molecule microarray, 635 nm fluorescence, primary screen (AID 1104).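 Further: score merges 667 nm emission intensity with spot signal to noise over triplicate slides.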 The note with it: EGFR binding, higher = more signal.
In assay [18] the target is Follistatin-related protein 3 (Homo sapiens) (UniProt O95633). The experiment in a line: compounds binding follistatin-related protein 3 – biochemical, small-molecule microarray, 635 nm fluorescence, primary screen (AID 1105).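 Further: score merges emission near 667 nm and signal to noise per printed spot across three slides.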 The note with it: FSTL3 binding, higher = more signal.
Assay [19] has as its target Dickkopf-related protein 1 (Homo sapiens) (UniProt O94907). The experiment in a line: small molecules binding DKK1 protein – biochemical, small-molecule microarray, 635 nm fluorescence scan, primary screen (AID 1106).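 Further: score merges emission near 667 nm with signal to noise over three replicate slides.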 To be noted: higher = more signal.
In assay [20] the test system is Inhibin beta A chain (activin A). Briefly: small molecules binding activin A – biochemical, small-molecule microarray, 635 nm fluorescence scan, primary screen (AID 1107).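 Further: mouse activin A protein probed at 4.33 µg/mL on printed slides; score merges bound-protein fluorescence near 667 nm with spot signal-to-noise.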 To be noted: INHBA, higher = more signal.

Molecules are shown by their SMILES. Calls of active or inactive are those of the source.

Fibroblast growth factor 10 (Homo sapiens), sequence (O15520 whole entry, looked up): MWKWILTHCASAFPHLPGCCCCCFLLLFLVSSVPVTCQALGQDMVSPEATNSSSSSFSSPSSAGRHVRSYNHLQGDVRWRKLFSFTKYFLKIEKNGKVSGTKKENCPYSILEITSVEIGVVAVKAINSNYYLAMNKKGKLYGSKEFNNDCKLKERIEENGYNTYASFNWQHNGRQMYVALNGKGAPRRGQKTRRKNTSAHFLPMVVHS
Neurogenic locus notch homolog protein 3 (Homo sapiens), sequence (Q9UM47 whole entry, looked up): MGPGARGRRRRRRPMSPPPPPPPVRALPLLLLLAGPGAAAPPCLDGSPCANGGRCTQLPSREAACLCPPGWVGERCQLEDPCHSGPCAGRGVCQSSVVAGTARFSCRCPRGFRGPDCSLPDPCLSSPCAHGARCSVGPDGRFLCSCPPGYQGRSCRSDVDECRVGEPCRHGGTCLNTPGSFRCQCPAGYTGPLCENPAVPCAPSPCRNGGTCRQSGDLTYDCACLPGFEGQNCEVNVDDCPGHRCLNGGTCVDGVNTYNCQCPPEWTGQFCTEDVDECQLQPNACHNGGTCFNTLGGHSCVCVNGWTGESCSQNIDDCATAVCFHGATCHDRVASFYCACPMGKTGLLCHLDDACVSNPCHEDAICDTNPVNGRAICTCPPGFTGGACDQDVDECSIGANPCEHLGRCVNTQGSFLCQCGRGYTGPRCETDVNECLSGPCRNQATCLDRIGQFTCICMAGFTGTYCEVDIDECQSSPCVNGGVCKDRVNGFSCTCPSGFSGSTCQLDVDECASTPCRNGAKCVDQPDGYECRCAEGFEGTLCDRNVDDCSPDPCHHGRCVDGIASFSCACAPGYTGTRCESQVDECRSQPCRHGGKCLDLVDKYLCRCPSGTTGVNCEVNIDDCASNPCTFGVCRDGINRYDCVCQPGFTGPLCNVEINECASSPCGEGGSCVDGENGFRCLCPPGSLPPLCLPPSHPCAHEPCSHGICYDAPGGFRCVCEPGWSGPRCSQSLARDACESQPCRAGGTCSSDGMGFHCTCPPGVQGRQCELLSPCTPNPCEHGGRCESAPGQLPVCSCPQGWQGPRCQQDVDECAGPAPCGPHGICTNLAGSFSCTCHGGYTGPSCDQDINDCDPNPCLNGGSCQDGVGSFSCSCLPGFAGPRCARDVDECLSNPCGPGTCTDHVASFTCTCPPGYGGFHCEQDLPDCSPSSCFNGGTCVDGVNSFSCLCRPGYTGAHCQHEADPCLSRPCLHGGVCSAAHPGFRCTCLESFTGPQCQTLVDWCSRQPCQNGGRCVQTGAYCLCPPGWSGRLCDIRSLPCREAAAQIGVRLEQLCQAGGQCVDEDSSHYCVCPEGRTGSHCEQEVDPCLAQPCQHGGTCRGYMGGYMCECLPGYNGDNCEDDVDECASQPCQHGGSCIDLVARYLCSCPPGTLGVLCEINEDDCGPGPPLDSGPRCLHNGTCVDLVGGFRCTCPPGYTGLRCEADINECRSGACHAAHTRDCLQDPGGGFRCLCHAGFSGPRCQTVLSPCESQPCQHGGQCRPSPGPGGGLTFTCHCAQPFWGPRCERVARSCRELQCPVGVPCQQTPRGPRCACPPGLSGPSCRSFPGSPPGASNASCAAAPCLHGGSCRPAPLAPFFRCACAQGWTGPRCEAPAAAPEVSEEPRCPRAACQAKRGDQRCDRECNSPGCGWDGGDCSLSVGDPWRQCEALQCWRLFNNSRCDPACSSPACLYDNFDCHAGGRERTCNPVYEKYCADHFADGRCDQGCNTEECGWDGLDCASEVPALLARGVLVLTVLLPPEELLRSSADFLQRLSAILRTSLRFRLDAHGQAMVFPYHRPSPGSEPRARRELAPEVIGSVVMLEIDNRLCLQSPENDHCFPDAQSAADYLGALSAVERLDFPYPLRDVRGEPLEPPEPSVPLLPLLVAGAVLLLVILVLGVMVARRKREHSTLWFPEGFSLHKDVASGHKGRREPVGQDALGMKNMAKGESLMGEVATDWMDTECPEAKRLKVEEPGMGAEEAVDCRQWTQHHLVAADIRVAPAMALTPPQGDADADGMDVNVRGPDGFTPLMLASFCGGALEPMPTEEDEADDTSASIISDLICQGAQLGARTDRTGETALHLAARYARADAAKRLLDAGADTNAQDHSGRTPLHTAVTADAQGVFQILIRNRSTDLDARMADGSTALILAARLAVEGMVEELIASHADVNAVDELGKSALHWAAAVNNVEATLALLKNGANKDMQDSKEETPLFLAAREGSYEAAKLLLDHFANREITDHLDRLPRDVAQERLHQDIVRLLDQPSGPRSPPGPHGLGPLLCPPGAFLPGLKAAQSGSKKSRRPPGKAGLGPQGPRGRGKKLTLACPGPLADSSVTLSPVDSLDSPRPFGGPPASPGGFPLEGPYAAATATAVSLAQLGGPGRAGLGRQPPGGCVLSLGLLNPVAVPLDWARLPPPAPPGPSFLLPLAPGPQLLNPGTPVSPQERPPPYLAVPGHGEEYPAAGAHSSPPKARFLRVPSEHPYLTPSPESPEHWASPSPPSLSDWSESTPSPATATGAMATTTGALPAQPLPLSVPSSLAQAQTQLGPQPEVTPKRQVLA
Follistatin-related protein 3 (Homo sapiens), sequence (O95633 whole entry, looked up): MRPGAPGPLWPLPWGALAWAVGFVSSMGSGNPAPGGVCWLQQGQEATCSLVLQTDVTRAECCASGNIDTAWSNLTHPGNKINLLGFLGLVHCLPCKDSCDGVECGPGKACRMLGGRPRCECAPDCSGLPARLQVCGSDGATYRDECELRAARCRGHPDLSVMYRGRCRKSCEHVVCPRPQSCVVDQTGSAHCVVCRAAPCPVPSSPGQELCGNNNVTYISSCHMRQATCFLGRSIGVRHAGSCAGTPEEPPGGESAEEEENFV
Torsin-1A-interacting protein 2 (Homo sapiens), sequence (Q8NFQ8 whole entry, looked up): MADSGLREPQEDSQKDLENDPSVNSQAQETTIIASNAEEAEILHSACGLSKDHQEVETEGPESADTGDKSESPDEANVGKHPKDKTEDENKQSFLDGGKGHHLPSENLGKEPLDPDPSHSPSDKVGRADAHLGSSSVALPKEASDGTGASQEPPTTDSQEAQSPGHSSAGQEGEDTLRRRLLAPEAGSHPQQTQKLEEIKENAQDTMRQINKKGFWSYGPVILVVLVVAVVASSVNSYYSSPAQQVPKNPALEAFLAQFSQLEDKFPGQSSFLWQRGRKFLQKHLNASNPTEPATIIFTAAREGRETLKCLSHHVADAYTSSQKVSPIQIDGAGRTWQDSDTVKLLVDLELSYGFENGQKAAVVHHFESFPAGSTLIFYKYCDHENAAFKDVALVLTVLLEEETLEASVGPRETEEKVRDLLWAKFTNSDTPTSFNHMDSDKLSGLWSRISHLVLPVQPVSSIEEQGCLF
Dickkopf-related protein 1 (Homo sapiens), sequence (O94907 whole entry, looked up): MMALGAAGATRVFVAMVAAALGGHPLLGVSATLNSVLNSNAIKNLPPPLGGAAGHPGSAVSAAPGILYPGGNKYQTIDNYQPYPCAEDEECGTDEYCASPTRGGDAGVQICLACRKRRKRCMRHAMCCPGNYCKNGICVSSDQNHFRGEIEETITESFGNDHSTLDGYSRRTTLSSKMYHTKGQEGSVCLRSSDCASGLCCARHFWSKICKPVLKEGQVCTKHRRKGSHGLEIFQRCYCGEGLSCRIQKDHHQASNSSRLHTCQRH
Epidermal growth factor receptor (Homo sapiens), sequence (P00533 whole entry, looked up): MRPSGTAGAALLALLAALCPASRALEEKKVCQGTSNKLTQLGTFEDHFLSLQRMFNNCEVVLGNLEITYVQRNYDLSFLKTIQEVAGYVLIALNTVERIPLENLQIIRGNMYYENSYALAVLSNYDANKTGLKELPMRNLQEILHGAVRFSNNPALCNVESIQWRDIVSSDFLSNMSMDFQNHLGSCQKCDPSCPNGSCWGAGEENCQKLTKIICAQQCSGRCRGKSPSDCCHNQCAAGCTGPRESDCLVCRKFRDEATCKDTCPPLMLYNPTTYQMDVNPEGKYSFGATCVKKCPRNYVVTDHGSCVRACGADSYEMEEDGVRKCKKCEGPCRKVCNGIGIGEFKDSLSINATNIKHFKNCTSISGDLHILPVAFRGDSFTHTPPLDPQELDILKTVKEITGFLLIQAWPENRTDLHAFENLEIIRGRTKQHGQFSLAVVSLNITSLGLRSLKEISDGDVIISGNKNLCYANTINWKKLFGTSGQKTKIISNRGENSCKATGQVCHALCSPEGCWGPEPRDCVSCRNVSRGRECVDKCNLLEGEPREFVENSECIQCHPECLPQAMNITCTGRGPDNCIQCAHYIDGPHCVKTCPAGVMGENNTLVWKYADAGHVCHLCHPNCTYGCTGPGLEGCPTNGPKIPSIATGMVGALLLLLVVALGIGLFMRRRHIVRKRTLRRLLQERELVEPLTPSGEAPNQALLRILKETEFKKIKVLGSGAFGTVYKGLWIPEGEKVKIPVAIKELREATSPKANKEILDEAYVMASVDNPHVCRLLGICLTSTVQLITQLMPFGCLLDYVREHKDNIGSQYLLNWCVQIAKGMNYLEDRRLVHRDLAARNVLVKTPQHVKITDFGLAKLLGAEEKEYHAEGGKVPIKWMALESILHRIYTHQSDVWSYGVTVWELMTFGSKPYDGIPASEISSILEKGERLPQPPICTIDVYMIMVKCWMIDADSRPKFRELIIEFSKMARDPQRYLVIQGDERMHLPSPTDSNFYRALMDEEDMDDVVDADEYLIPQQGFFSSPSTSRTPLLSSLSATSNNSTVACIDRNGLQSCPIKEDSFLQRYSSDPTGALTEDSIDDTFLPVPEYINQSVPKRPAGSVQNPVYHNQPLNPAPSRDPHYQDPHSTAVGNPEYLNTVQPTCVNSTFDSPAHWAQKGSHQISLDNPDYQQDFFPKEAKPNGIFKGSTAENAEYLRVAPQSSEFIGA

As for `O=C1[C@H]2[C@H]3[C@H](O)[C@H](O)CC(=NOC[C@@H](O)COCc4ccco4)[C@@H]3CC[C@H]2C(=O)N1Cc1ccc2c(c1)OCO2`, the composite z-score in assay [1] was 1.4; in [5], -0.689; in assay [7], -0.172; in [8], 1.17; in [9], -0.177; in assay [10], -0.0177. Moreover, the composite z-score in [11] was 0.867; in [12] it was -0.387; in [13] it was -1.42; in assay [15], -0.454; in assay [16], 1.3; in assay [17] it was 1.15. Besides, the composite z-score was 0.9 in assay [18], 1.47 in assay [19] and 0.506 in [20]. For the same molecule, the z-score was 0.421 (inactive) in assay [2]; 0.674 (inactive) in assay [3]; 0.463 (inactive) in [4]; 2.06 (inactive) in assay [6]; -0.119 (inactive) in [14].
With `CCOC(=O)CCN1C(=O)[C@H]2[C@H]3[C@H](O)[C@H](O)CC(=NNC(=O)OCc4ccc(OC)cc4)[C@H]3CC[C@H]2C1=O`, the composite z-score came to 0.271 in assay [1]; 0.282 in [5]; 0.0108 in assay [7]; 0.335 in assay [8]; 0.316 in assay [9]; 0.0289 in assay [10]. Further, the composite z-score in [11] was 0.14; in [12], 0.127; in [13], 0.0124; in [15], -0.186; in [16] it was 0.071; in [17], 0.459. Besides, the composite z-score is 0.449 in assay [18], 0.132 in [19] and 0.747 in assay [20]. Moreover, the z-score in assay [2] is 0.0811 (inactive); in assay [3], -0.257 (inactive); in [4], -0.577 (inactive); in assay [6], -0.31 (inactive); in [14] it was -0.352 (inactive).
For `CC(C)(C)N1C(=O)[C@H]2[C@H]3[C@H](O)[C@H](O)CC(=NNC(=O)OCc4ccccc4)[C@@H]3CC[C@H]2C1=O`, the composite z-score in assay [1] is 0.561; in [5] it was 0.883; in [7] it was -0.0824; in assay [8], 0.457; in assay [9], 0.586; in [10], 0.172. The composite z-score in assay [11] was -0.106; in assay [12], -0.348; in [13] it was -0.518; in [15], 0.487; in assay [16], 0.554; in assay [17], 0.251. The values for the composite z-score in assay [18], in [19] and in [20] were 0.376, 0.455 and -0.337, respectively. The z-score in assay [2] was -0.668 (inactive); in assay [3], 0.588 (inactive); in assay [4], 9.42 (active); in assay [6], 0.45 (inactive); in [14], 0.305 (inactive).
On to `COc1ccc(COC(=O)NN=C2C[C@@H](O)[C@@H](O)[C@@H]3[C@@H]4C(=O)N(C(C)(C)C)C(=O)[C@@H]4CC[C@@H]23)cc1`, for which the composite z-score is 1.16 in [1]; 0.515 in assay [5]; -0.005 in assay [7]; 0.0364 in [8]; 1.02 in [9]; -0.03 in [10]. In addition, the composite z-score in assay [11] is 0.182; in [12], -0.163; in assay [13], -0.64; in assay [15], 0.189; in assay [16] it was 0.787; in assay [17], 0.314. The values for the composite z-score in assay [18], in assay [19] and in [20] were 0.967, 1.16 and -0.105, respectively. Besides, the z-score in [2] is -1.26 (inactive); in [3], -0.573 (inactive); in assay [4], -0.731 (inactive); in assay [6], 1.09 (inactive); in [14], 0.992 (inactive).
For `COc1cccc([C@H]2Oc3ccc(OC)cc3C(=NOCC[C@@H]3C=C[C@H](OC(C)=O)[C@@H](COC(C)=O)O3)[C@@H]2O)c1`, the composite z-score in assay [1] was 0.829; in [5], 1; in assay [7], -0.0769; in [8], 0.475; in [9] it was 0.647; in assay [10] it was 0.0281. For the same molecule, the composite z-score in [11] is 1.21; in assay [12], 0.0266; in assay [13], -0.153; in [15], 0.696; in [16], 0.321; in assay [17] it was 0.274. Besides, the figures for the composite z-score in [18], in [19] and in [20] were 0.795, 0.718 and 0.842, respectively. The z-score in assay [2] is 0.243 (inactive); in assay [3] it was 0.594 (inactive); in assay [4], 0.0357 (inactive); in assay [6], 0.677 (inactive); in assay [14], -0.019 (inactive).
